Assay outcomes from PubChem.
A selection: hits, their analogues and other compounds. The true share with any hit is near 12%.
JMJD2A Tudor – blocks the human JMJD2A Tudor domain | AlphaScreen JMJD2A-Tudor / H3K4me3 peptide binding | AID 504339 | Potency, µM (titrated, usually from 114 µM), for the others: at the highest dose activity change, negative = inhibition, most hits filed as inhibitors | 390,000 tested, 4.4% active | O75164; further: potency means the concentration at half of the fitted maximal effect; on the % scale 0 is the no-effect control and ±100 the full control effect; nearly all actives have a fitted effect of over 50% in size
BAZ2B block – BAZ2B (human) inhibition. AlphaScreen BAZ2B-H3K14Ac peptide displacement. Potency, µM (titrated, usually from 114 µM), for the others: at the top dose activity change, negative = inhibition, hits mostly inhibitors. AID 504333. 360,000 tested, 4.4% active. Q9UIF8; further: potency means the concentration at half of the fitted maximal effect; on the % scale 0 is the no-effect control and ±100 the full control effect; nearly all actives have a fitted effect of over 60% in size
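Compounds, titrated to a top concentration of 110 uM, were incubated 30 min at room temperature with preformed BAZ2B/acetyl-K14 H3 peptide complex (50 nM each). Proximity signal was measured by AlphaScreen after 20 min with beads.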
Sfp inh – Sfp phosphopantetheinyl transferase inhibition; Biochemical Sfp PPTase activity, qHTS; Q9F4F7; Potency, µM, without a hit: largest response in the series, negative = inhibition, actives largely listed as inhibitors; 310,000 tested, 3.5% active;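 further: the enzyme is Sfp with the accession as filed and its product quenches rhodamine fluorescence; potency means the concentration at half of the fitted maximal effect; 0% = enzyme reaction without inhibitor and -100% = no enzyme wells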
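Sfp 15 nM + cpd, 15 min RT; start w/ rhodamine-CoA 5 uM, BHQ-2-YbbR 12.5 uM (final); 50 mM Hepes pH 7.6, 10 mM MgCl2, 0.01% NP-40, 0.01% BSA; read 525/598 nm at 0 and 30 min.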
HP1b chromo inh – inhibitors of HP1-beta chromodomain binding to methylated histone tails. AlphaScreen HP1-beta / biotin-H3K9me3 peptide binding. Potency, µM (doses to about 114 µM), without a hit: at the highest dose activity change, negative = inhibition, most hits filed as inhibitors. 390,000 tested, 0.56% active. AID 540317; further: potency means the concentration at half of the fitted maximal effect; nearly all actives have a fitted effect of over 70% in size
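Compound inhibition of the preformed complex between 50 nM HP1-beta and 50 nM biotinylated H3K9me3 peptide was read by AlphaScreen. Buffer was PBS pH 7.4 with 0.01% Tween-20. Incubations ran 30 min at room temperature, with 10 ug/mL donor/acceptor beads.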
G9a inh – inhibitors of human histone lysine methyltransferase G9a | G9a H3K9 monomethylation, AlphaScreen, 2 h | Potency, µM (top dose mostly 102 µM), without a hit: at the top dose activity, negative = inhibition, hits mostly inhibitors | 350,000 tested, 8.8% active | AID 504332; further: potency means the concentration at half of the fitted maximal effect; on the % scale 0 is the no-effect control and ±100 the full control effect; nearly all actives have a fitted effect of over 75% in size
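AlphaScreen detection with an anti-monomethyl H3K9 antibody quantified product after a 2 h room-temperature reaction containing 500 nM biotinylated H3K9 peptide, 20 µM SAM and 20 nM enzyme, which had been preincubated 15 min with compound.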
TDP1 inh – blocks human tyrosyl-DNA phosphodiesterase 1. Q9NUW8. 350,000 tested, 0.28% active. Potency, µM (series often up to 130 µM), for inactives: at the top dose activity change, negative = inhibition, actives largely listed as inhibitors. recombinant TDP1, AlphaScreen DNA substrate cleavage. AID 485290; further: potency means the concentration at half of the fitted maximal effect; on the % scale 0 is the no-effect control and ±100 the full control effect; nearly all actives have a fitted effect of over 40% in size
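Tdp1 1 nM final; 15 min RT w/ cpd; substrate 15 nM, 5 min; beads 10 ug/ml, 10 min; AlphaScreen read. Neg ctrl: no enzyme.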
Sfp inh conf – Sfp phosphopantetheinyl transferase inhibition, confirmation | Sfp PPTase enzymatic assay, qHTS titration | shares compounds with Sfp inh | AID 2701 | Potency, µM (doses to about 114 µM), for the others: top-dose activity change, negative = inhibition, most hits filed as inhibitors | 380 tested, 79% active;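 further: potency means the concentration at half of the fitted maximal effect; plate controls were uninhibited Sfp reaction for no effect and no enzyme control for full effect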
Sfp PPTase gel – Inhibits B. subtilis Sfp phosphopantetheinylation. Potency, µM, hits mostly inhibitors. 210 tested, 20% active. shares compounds with Sfp inh. purified Sfp, gel-based phosphopantetheinylation read-out;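 active means potency below 100 µM; inconclusive means dose-dependent response but potency above 100 µM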;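 further: band intensities scaled against SCH202676 control wells before curve fitting; potency is an IC50 for inhibitors of Sfp transfer activity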
Starred values were filed as active, the others as inactive; i = inactive; ? = inconclusive; nt = not tested or not shown; ! = repeats disagree; [ ] = remark or other dose. Unless noted, the call rests on the fitted dose curve; in most records, active means well fitted curve in the direction sought with a large enough effect; inconclusive means small, poorly fitted or top-dose-only effect, or another doubt; inactive means no such curve, though single readings can be large; an effect the other way counts as inactive or inconclusive.

SMILES	JMJD2A Tudor	BAZ2B block	Sfp inh	HP1b chromo inh	G9a inh	TDP1 inh	Sfp inh conf	others
COc1ccccc1NS(=O)(=O)c1cc(NC(=O)c2sccc2C)ccc1N1CCCC1	-18%	-31%	2.8µM*	?	3.5µM*	2%	17µM*
O=C(CSc1ccccc1)Nc1nnc(COc2ccc(Cl)cc2)s1	56µM*	50µM*	14µM*	?	1.4µM*	5%	5.9µM*
Cc1cnc(=O)[nH]c1SCC(=O)c1ccc(F)cc1	-23%	?	14µM*	-32%	7.1µM*	5%	8.3µM*
Cc1[nH][nH]c(=O)c1C(c1ccc(N(C)C)c(Br)c1)c1c(C)[nH][nH]c1=O	?	-9%	-19%	8%	nt	10%	nt
COC(=O)CCC(=O)OC1(C)C(=O)C=C2C=C3CCCN3C=C2C1=O (stereo not drawn)	?	-17%	-1%	?	19%[59 µM]	?	nt
COc1ccc(OCC(O)CNC(=O)c2sccc2Cl)cc1 (stereo not drawn)	-4%	3%	11%	34%	12%	0%	nt
O=C(CSc1nc2cc([N+](=O)[O-])ccc2n1-c1ccccc1)NCc1ccc2c(c1)OCO2	-8%	-20%	1µM*	16%	?	-1%	15µM*
CCN(CC)CCOCCOC(=O)C1(c2ccccc2)CCCC1	32µM*	nt	50µM*!	12%	30µM*!	20%	?	Sfp PPTase gel=i
COc1ccc(CNC(=O)CCc2nc3cccnc3n2Cc2ccccc2)cc1	-9%	-6%	nt	32%	-3%[59 µM]	-1%	nt
OCCn1c(CSc2nnc(-c3ccco3)n2-c2ccccc2)nc2ccc(Cl)cc21	?	-5%	4µM*	30%	?	6%	12µM*	Sfp PPTase gel=i
CN(C(=O)C1CCCN(c2ncnc3c2nc2n3CCCCC2)C1)c1ccccc1F (stereo not drawn)	-23%	-17%	nt	-13%	-17%[59 µM]	7%	nt
Cc1cc(C)nc(SCNC(=O)c2ccccc2)n1	?	-13%	7.9µM*	45%	10µM*	3%	53µM*	Sfp PPTase gel=i
N#Cc1c(Cl)cccc1Oc1ccc([S+](=O)([O-])N2CCN([S+](=O)([O-])c3c(F)cccc3F)CC2)cc1	-24%	nt	nt	nt	nt	nt	nt
COc1ccc(-c2csc(NC(=S)NC(=O)c3ccco3)n2)cc1	-17%	-6%	?	22%	?	2%	nt
CCCS(=O)(=O)N1CCC(C(=O)Oc2ccc(OC)cc2)CC1	-20%	31%	22%	42%	nt	nt	nt
CCNC(=O)Cn1c(-c2cccs2)cc2ccccc21	-15%	-2%	nt	29%	0%[59 µM]	-5%	nt
CC(=O)c1c(C)[nH]c(C(=O)OCC(=O)N2CCc3ccccc3C2)c1C	-3%	?	nt	19%	9%[12.7 µM]	1%	nt
O=[n+]1c2c(n([O-])c3c1CCCC3)CCCC2	-3%	4%	7%	14%	1%[59 µM]	5%	nt
O=C(NCc1ccc(F)cc1)C1CCCN1S(=O)(=O)c1cccc2nsnc12 (stereo not drawn)	-9%	?	13%	55%	-3%	6%	nt
CC(=O)c1ccc(OC(=O)CCc2nc3ccccc3s2)cc1	-17%	?	16µM*	36%	32µM*	5%	33µM*	Sfp PPTase gel=?
CCOCc1nnc(NC(=O)C2CCN(C(=O)C3CC(=O)N(c4ccc(C)cc4)C3)CC2)s1 (stereo not drawn)	-1%	-9%	0%	5%	?	nt	nt
O=S(=O)(O)c1cccc2cccnc12	?	nt	nt	23%	nt	2%	nt
Cc1nnc(SCc2nc3ccccc3s2)n1-c1ccccc1	-10%	-3%	-1%	24%	-24%[59 µM]	5%	nt
COc1cc(/C=N/Nc2ccc(Cl)c(C(=O)O)c2)ccc1OC(=O)c1ccc(F)cc1	?	?	-15%	7%	?	4%	nt
Nc1c(C(=O)NC2CC2)sc2nc3c(c(-c4ccco4)c12)CC/C3=C/c1ccco1	7.1µM*	0%	5µM*	14µM*	3.2µM*	0%	8.3µM*
SMILES	JMJD2A Tudor	BAZ2B block	Sfp inh	HP1b chromo inh	G9a inh	TDP1 inh	Sfp inh conf	others
CCOC(=O)c1c(-c2ccc(C)o2)csc1NC(=O)COC(=O)c1cccs1	-16%	-3%	10µM*	33%	10µM*	2%[56.1 µM]	21µM*	Sfp PPTase gel=?
Nc1nc2ccc(Cl)cc2o1	-7%	nt	nt	18%	nt	nt	nt
CC(C)CO/N=C1/C[C@@H](O)[C@@H](O)[C@@H]2[C@H]3C(=O)N(c4ccc(F)cc4F)C(=O)[C@@H]3CC[C@@H]12	nt	nt	13%	nt	nt	3%[21 µM]	nt
Nc1c(O)cccc1C(=O)C[C@@H](N)C(=O)O	nt	nt	-24%	nt	?	?	nt
Nc1cc(-c2ccncc2)c[nH]c1=O	-33%	-12%	6.3µM*!	13%	45µM*!	1%	13µM*	Sfp PPTase gel=?
COc1ccc2[nH]c(=O)c(CN(C(=O)c3ccco3)C3CCCCC3)cc2c1	-17%	32%	7.9µM*	28%	?	8%	37µM*	Sfp PPTase gel=i
Cc1c(Cl)cccc1NC(=O)CSc1ncc(S(=O)(=O)c2ccc(C(C)C)cc2)c(=O)[nH]1	-9%	?	nt	26%	-13%[59 µM]	-1%	nt
CCOc1ccc(CNC(=O)CN2N=C(c3ccccc3)CCC2=O)cc1OC	?	-2%	nt	19%	0%[59 µM]	8%	nt
CCOC(=O)c1ccc(NC(=S)N2CCN(CCN=CC3=C(O)CC(C)(C)CC3=O)CC2)cc1	-11%	?	11µM*	7%	nt	3%	18%	Sfp PPTase gel=?
COc1ccccc1CNC(=O)Nc1cccs1	56µM*	?	4µM*	?	-48%[2.33 µM]	7%	24µM*
CCOC(=O)c1ccc(NC(=O)c2c(NC(=O)CCC(=O)O)sc3c2CCCCC3)cc1	-34%	-31%	11µM*	?	32µM*	7%	12µM*	Sfp PPTase gel=i
COc1cc(OC)c(OC)cc1CNC(=O)c1cccc(S(=O)(=O)N2CCc3ccccc3C2)c1	?	?	nt	7%	?	1%	nt
O=C(NCc1ccccc1)c1c2c(nc3ccccc13)C(=O)N(C1CCCCC1)C2	-17%	-15%	nt	22%	-1%[59 µM]	3%	nt
COc1cccc(CNc2cccc3cccnc23)c1O	45µM*	?	4.5µM*	-7%	?	3%	21µM*	Sfp PPTase gel=i
CC(=O)N1c2ccc(S(=O)(=O)NCC3CCC(C(=O)N4CCCC(C)C4)CC3)cc2CC1C (stereo not drawn)	?	-32%	21%	9%	62%	3%	nt
O=C(CC(Nc1ccc(Cl)cc1)C(=O)O)c1ccccc1 (stereo not drawn)	-9%	-2%	7.1µM*	30%	2.2µM*	5%	?	Sfp PPTase gel=?
CCc1ccccc1N1C(=O)C(Cl)=C(N2CCOCC2)C1=O	7%	-4%	-4%	83%	8%[0.501 µM]	nt	nt
